Data taken from PubChem BioAssay AID677 (Vanderbilt High Throughput Screening Facility, 2007).
Among all 1,700 compounds or so, about 720 (42%) were called active. So high a share suggests a set chosen from earlier hits. Only a sample is shown. Unmarked numbers belong to inactive results.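 Rule for the calls: active = calcium response below the same-plate mean of wells given acetylcholine alone at its 80%-effect dose, minus 3 SD; inactive = the rest.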

Molecular target: Muscarinic acetylcholine receptor M1 (Rattus norvegicus) (UniProt P08482)
Test: blockers of ACh-evoked M1 calcium signal – CHO cells, Fluo-4 calcium, duplicate, confirmation (AID 677);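 note: raw fluorescence intensity difference in arbitrary instrument units and not normalized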
Conditions: ACh EC80 antagonism, at 10 µM, stronger effect = lower value

Muscarinic acetylcholine receptor M1 (Rattus norvegicus), sequence (P08482 whole entry, looked up): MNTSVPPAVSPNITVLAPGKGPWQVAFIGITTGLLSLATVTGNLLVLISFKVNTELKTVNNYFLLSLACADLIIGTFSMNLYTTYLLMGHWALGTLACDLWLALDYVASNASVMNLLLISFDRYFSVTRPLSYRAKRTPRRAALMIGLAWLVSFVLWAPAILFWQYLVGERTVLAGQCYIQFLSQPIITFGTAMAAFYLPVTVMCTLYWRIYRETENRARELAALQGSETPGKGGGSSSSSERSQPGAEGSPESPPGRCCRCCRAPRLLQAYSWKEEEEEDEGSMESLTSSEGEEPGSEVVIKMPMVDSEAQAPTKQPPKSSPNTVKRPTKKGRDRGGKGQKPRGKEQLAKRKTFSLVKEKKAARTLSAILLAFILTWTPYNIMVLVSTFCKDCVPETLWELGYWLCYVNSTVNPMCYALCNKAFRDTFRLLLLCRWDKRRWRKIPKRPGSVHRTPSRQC

Compound | calcium response (max-min fluorescence)
COc1ccc(C2NCc3ccc4c(c3-n3cccc32)OCO4)cc1OC (stereo not given) | 455 (active)
CCOC(=O)C1SC2(C(F)(F)C(F)F)CC1(O)c1c(c(OC)c3occc3c1OC)O2 (stereo not given) | 516
COc1ccc(CN2CCN(c3ccccc3F)CC2)c(OC)c1 | 547
Fc1ccc(N2CCN(Cc3ccc4c(c3)OCO4)CC2)cc1 | 588
CC[N+]1(C)CCCC(OC(=O)C(O)(c2ccccc2)c2ccccc2)C1 (stereo not given) | 17.5 (active)
